Screening results (PubChem)
Wee1 stabilizer: inhibitors of human Wee1 degradation | P30291 | HeLa Luc-Wee1K328M stability, luciferase luminescence; 100% = proteasome inhibitor MG132 effect | reporter increase, % at 5 µM | 1.2% of 220,000 active;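 active means activation above the mean of all tested compounds plus 3 SD, set per screening run, cut at about 8.8% in these data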;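 further: cells exposed to compound for 20 h before luminescence read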
Target sequence (P30291 whole entry K328M): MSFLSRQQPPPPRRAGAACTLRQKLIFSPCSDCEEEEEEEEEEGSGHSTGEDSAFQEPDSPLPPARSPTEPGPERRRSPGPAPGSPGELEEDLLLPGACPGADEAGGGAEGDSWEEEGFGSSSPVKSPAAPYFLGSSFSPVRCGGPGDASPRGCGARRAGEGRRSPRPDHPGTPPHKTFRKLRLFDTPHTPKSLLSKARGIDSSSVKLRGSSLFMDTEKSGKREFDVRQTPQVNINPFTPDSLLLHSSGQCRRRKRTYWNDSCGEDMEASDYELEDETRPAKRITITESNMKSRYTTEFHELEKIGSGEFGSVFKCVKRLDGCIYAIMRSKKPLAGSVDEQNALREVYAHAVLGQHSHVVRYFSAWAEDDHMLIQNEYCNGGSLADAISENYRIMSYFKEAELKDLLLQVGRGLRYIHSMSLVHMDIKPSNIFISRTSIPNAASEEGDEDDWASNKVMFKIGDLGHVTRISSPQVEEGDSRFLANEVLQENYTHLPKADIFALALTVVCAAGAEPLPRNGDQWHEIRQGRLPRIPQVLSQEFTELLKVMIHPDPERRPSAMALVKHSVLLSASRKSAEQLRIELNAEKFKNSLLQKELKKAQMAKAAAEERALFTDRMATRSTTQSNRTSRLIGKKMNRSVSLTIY
KLF5 inh: kruppel-like factor 5 inhibition; AID 1700; inhibition, % at 5 µM; DLD-1 KLF5 promoter-luciferase reporter, luminescence; 0.23% of 290,000 active;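 active means inhibition above a per-plate limit of that plate's mean compound inhibition plus 3 SD, cut at about 60% in these data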;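 further: higher means less KLF5 promoter-driven luciferase light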
aSyn UTR inh: 5' untranslated region of α-synuclein, MLPCN primary screen | alpha-synuclein 5'UTR reporter, inhibitor activity | 0.82% of 300,000 active | inhibition, % (tested at 7.5 µM); in the data active means inhibition above about 60%;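 further: H4 neuroglioblastoma cells stably carrying SNCA 5'UTR luciferase fusion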
Platelet DG rel: platelet dense granule release activity; human platelet-rich plasma, SFLLRN dense granule ATP release, luminescence; inhibition, %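 (compounds screened at 7.5 µM in platelet-rich plasma)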; 0.22% of 300,000 active; AID 1663;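 active means mean replicate score, as percent of positive control, at or above 50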
HIF activator: HIF pathway transcriptional activation | U2OS HRE-luciferase reporter, luminescence; normalized: DMSO 0%, desferrioxamine 100% | activation, % at 7.5 µM (by protocol) | 0.32% of 300,000 active;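 active means mean activation of at least 10% of the iron chelator positive control signal, with at least half of replicates also reaching 10%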
A number is an active result; . = inactive; ? = inconclusive; / = no result shown. The list is not random: actives were taken first. Their share in the collection is about 2.1%.

SMILES	Wee1 stabilizer	KLF5 inh	aSyn UTR inh	Platelet DG rel	HIF activator
OCCCNc1c2ccccc2nc2ccccc12	/	.	.	.	16
COc1cc(/C=C2/CC/C(=C/c3ccc(O)c(OC)c3)C2=O)ccc1O	10	.	.	.	.
CCOC(CCNC(=O)c1cc(-c2cccs2)nc2ccccc12)OCC	/	.	.	.	.
CC(NC(=O)c1ccccc1)c1nnc(SCc2nc3ccccc3c(=O)[nH]2)n1C (centres undefined)	8.8	.	.	.	.
Cc1nc2ccccc2c(=O)n1/N=C/c1ccc(O)cc1O	.	.	.	.	.
Cc1cc(N)n2ncc(-c3cccc(Br)c3)c2n1	.	.	/	/	/
Cc1ccc(NC(=O)c2nc(S(=O)(=O)Cc3ccccc3)ncc2Cl)cc1	/	.	.	.	.
COc1ccc(-n2c(SC(C)C(=O)Nc3ncc(Cl)cc3Cl)nc3ccccc32)cc1 (centres undefined)	.	.	76.6	.	.
Cc1ccc(C)c(S(=O)(=O)N2CCN(Cc3ccc(O)c4ncccc34)CC2)c1	9.3	.	74	.	29
CCCC(=O)NC(c1ccc2c(c1)OCO2)c1cc(Cl)c2cccnc2c1O (centres undefined)	.	.	80	.	12
COCCNC(=O)C(c1ccc(C)o1)N(C(=O)C(=O)NC1CCCCC1)c1ccc(F)cc1 (centres undefined)	.	.	.	.	.
O=C(O)c1ccccc1N/N=C/c1cc(Br)cc(Br)c1O	.	.	.	.	.
C=CCN1C(=O)/C(=C2/Sc3ccccc3N2C)SC1=Nc1c(C)n[nH]c1C	.	.	.	53	.
COc1cccc(/C=N/NC(=O)c2cc3c(OC)cccc3[nH]2)c1OC	.	.	.	.	.
Cc1cc(C)cc(NC(=O)c2cccc(NC(=O)c3ccco3)c2)c1	/	/	.	.	53
CC(C)C(NC(=O)c1ccccc1F)C(=O)NCc1ccccc1 (centres undefined)	/	.	.	.	.
CCS(=O)(=O)c1ccc(N=Nc2ccc(O)c3ncccc23)c(OC)c1	.	.	78.1	.	.
Oc1c(CN2CCN(c3ccccn3)CC2)cc(Cl)c2cccnc12	.	.	92	.	.
COc1ccc(C2CC(c3ccccc3OC(=O)/C=C/c3ccccc3)=NN2C(C)=O)cc1 (centres undefined)	.	.	.	.	.
Cc1ccc(C(=O)Nc2ncc([N+](=O)[O-])s2)cc1	/	86.9	68.9	.	.
Cc1cnc(C(=O)NC2CC(C)(C)Cc3c2cnn3-c2cccc(F)c2)cn1 (centres undefined)	/	.	.	.	.
CCC(=O)Nc1cc2nn(-c3ccc(C)cc3)nc2cc1C	.	.	80	.	.
COc1ccc(NC(=O)Nc2ccc(Br)cn2)cc1	.	.	.	.	40
Oc1cc2ccccc2cc1-c1n[nH]c(=S)o1	8.9	.	.	.	.
O=C(COC(=O)Cc1n[nH]c(=O)c2ccccc12)Nc1ccc(Cl)cc1F	8.9	.	.	.	.
SMILES	Wee1 stabilizer	KLF5 inh	aSyn UTR inh	Platelet DG rel	HIF activator
O=C(O)c1ccccc1CSc1nnc2c(n1)[nH]c1ccccc12	.	.	.	.	.
COc1cccc(CN(C)C(=O)c2ccc(N3CCCC3)c([N+](=O)[O-])c2)c1	/	.	.	.	.
COC(=O)C1(C)CCC(C(=O)Nc2ccccc2)C1(C)C (centres undefined)	/	/	62	.	.
COc1cc(/C=C2\SC(=S)N(N3CCOCC3)C2=O)ccc1O	9.0	.	.	.	.
CC(=O)c1ccc(NC(=O)C(C)Sc2nnc(C3CCCCC3)o2)cc1 (centres undefined)	/	.	.	.	.
Cn1c(NC(=O)/C=C/c2ccc(Cl)c(Cl)c2)cc(=O)n(C)c1=O	.	.	.	.	.
O=C(CN1C(=O)CSc2ccc(S(=O)(=O)N3CCCCC3)cc21)NCc1ccccc1	/	.	.	.	.
Cn1ccsc1=NC(=O)c1cccc(C#N)c1	/	.	.	.	.
Cc1ccc(O)c(N=Nc2ccccc2)n1	/	/	.	77	.
CCCc1nc2ccc(NC(=O)NCCC(=O)OCC)cc2c(=O)n1Cc1cccc(Cl)c1	16.7	.	.	.	.
CSc1ccc(/C=N/Nc2ccc(Cl)c(C(=O)O)c2)cc1	.	.	.	.	174
c1ccc(-c2nc3ccccc3[nH]2)nc1	.	.	.	.	.
O=C1C2CCCN2C(c2cccs2)N1c1ccc(F)cc1 (centres undefined)	.	.	.	.	.
Cc1ccc(-c2nn(-c3ccccc3)cc2C=O)o1	11	.	.	.	.
Oc1c(CN2CCCCC2)cc(COCc2ccccc2)c2cccnc12	.	.	92	.	132
COc1cc(SC)ccc1C(=O)Nc1ccc(C)cc1C	.	.	.	.	10
Cn1nc(C(F)(F)F)cc1C(=O)NC1CCCCCC1	.	.	.	.	237
CNC(=O)Nc1ccc2nc(C)oc2c1	.	.	.	.	.
CC(C)CC(NC(=O)c1ccc(Cl)cc1)C(=O)OCC(=O)c1ccc2c(c1)NC(=O)CO2 (centres undefined)	.	.	96	.	.
C/C(=N\NC(=S)NCc1ccccc1)c1ccc(C)o1	.	.	.	.	.
Cc1cc(-c2ccc(S(=O)(=O)N(C)c3ccc(C)c(C)c3)s2)on1	/	.	.	.	.
COc1cc(C(=O)N2CCN(C(=O)Cc3ccccc3)CC2)cc(OC)c1OC	.	.	.	.	13
Cn1c(/C=C/c2ccc([N+](=O)[O-])o2)nc2ccccc2c1=O	.	.	98	.	.
CCCCn1c(N)c(N(CCOC)C(=O)CCCc2cccs2)c(=O)[nH]c1=O	/	/	.	.	.
Cc1ccc2cc3c(N)c(C(=O)N4CC(=O)Nc5ccccc54)sc3nc2c1	.	.	82.1	.	.
SMILES	Wee1 stabilizer	KLF5 inh	aSyn UTR inh	Platelet DG rel	HIF activator
CCCC(=O)c1c(NCCO)cc(C)oc1=O	8.9	.	.	.	.
CCN(CC)S(=O)(=O)c1ccc(S(=O)(=O)N2CCC(N3CCCCC3)CC2)cc1	/	.	.	.	.
C/C(CC(=O)Nc1ccc2c(c1)OCCO2)=N\NC(=O)c1ccccc1F	/	.	.	.	.
COc1cc(/C=C2/C(=O)N(c3ccc([N+](=O)[O-])cc3)N=C2N2CCOCC2)ccc1O	8.9	.	.	.	.
Cc1ncc(CO)c(/C=N/NC(=O)c2cc3c(s2)CCCC3)c1O	.	.	.	.	22
CN1CCN(Cc2nc3ccccc3c(=O)n2Cc2nc(-c3ccccc3F)cs2)CC1	.	.	.	.	19.9
Oc1c(C(Nc2nc3ccccc3s2)c2ccco2)ccc2cccnc12 (centres undefined)	.	.	65.8	.	31.3
Cc1ccc(N=Nc2ccc3ccccc3c2O)cc1	/	.	?	.	.
CCOc1ccc(NC(=O)CC2C(=O)N(c3ccc(OC)cc3)C(=S)N2Cc2ccccn2)cc1 (centres undefined)	.	.	.	.	.
Cc1ccc(Cn2nnnc2CN2CCC(c3nc4ccc(Cl)cc4[nH]3)CC2)cc1	.	.	78.3	.	.
CN(C)S(=O)(=O)c1ccc(C(=O)OCC2CCCO2)cc1 (centres undefined)	/	.	.	.	.
